Screening results: PubChem, National Center for Advancing Translational Sciences (NCATS)
HP1b chromo inh: inhibitors of HP1-beta chromodomain binding to methylated histone tails; P83916; AlphaScreen HP1-beta / biotin-H3K9me3 peptide binding; Potency, µM (series often up to 114 µM), for the others: at the highest dose activity change, negative = inhibition, most hits filed as inhibitors; 390,000 tested, 0.56% active; AID 540317; also: nearly all actives have a fitted effect of over 70% in size
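Compound inhibition of the preformed complex between 50 nM HP1-beta and 50 nM biotinylated H3K9me3 peptide was read by AlphaScreen. Buffer was PBS pH 7.4 with 0.01% Tween-20. Incubations ran 30 min at room temperature, with 10 ug/mL donor/acceptor beads.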
G9a block: blocks human histone lysine methyltransferase G9a | G9a H3K9 monomethylation, AlphaScreen, 2 h | 350,000 tested, 8.8% active | Q96KQ7 | Potency, µM (series often up to 102 µM), for the others: at the top dose activity, negative = inhibition, actives largely listed as inhibitors; also: % is scaled to controls: 0 for no effect and ±100 for the full control effect; nearly all actives have a fitted effect of over 75% in size
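Chemiluminescent proximity detection of H3K9 monomethylation, read after 10 min bead incubation in the dark. Reaction: 20 nM G9a, 500 nM biotin-H3K9 peptide, 20 uM SAM cofactor, 2 h, room temperature, following 15 min enzyme-compound preincubation.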
BAZ2B block: BAZ2B (human) inhibition. AlphaScreen BAZ2B-H3K14Ac peptide displacement. Potency, µM (doses to about 114 µM), without a hit: at the highest dose activity change, negative = inhibition, usual class: inhibitors. Q9UIF8. AID 504333. 360,000 tested, 4.4% active; also: % is scaled to controls: 0 for no effect and ±100 for the full control effect; nearly all actives have a fitted effect of over 60% in size
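In this displacement format the biotinylated H3(5-23) peptide acetylated at Lys14 serves as ligand at 50 nM, with BAZ2B at 50 nM in PBS pH 7.4 containing 0.01% Tween-20. Donor and acceptor beads are 10 ug/mL final.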
GLS inh: inhibitors of human glutaminase (GLS). O94925. GLS enzymatic activity, qHTS titration. Potency, µM (doses to about 45.5 µM), for inactives: top-dose activity change, negative = inhibition, most hits filed as inhibitors. 410,000 tested, 0.21% active; also: % is scaled to controls: 0 for no effect and ±100 for the full control effect
Target sequence (O94925 whole entry, looked up): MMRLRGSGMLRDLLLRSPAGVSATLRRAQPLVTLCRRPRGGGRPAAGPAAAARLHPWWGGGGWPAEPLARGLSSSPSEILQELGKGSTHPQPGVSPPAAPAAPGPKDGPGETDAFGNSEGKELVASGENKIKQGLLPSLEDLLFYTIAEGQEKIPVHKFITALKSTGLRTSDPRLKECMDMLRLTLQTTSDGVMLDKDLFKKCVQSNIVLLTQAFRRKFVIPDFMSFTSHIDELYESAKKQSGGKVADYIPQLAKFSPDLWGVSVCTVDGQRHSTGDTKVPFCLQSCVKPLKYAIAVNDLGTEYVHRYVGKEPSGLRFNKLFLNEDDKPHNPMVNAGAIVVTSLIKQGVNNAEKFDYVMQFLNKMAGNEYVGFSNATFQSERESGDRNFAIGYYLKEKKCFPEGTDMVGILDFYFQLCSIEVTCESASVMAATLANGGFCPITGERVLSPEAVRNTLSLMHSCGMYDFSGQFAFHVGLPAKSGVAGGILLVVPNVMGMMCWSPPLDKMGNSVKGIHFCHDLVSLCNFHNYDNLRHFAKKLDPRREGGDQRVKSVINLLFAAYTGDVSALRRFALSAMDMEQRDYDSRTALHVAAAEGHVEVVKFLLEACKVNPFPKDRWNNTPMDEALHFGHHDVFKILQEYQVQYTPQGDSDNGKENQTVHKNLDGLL
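Glutamate formation by hKGA was monitored fluorometrically using coupled glutamate oxidase, HRP and Amplex Red. Substrate was added as 1 mM L-glutamine solution; incubation was 30 min at RT after an initial read.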
JMJD2A Tudor inh: JMJD2A Tudor domain (human) inhibition. 390,000 tested, 4.4% active. AlphaScreen JMJD2A-Tudor / H3K4me3 peptide binding. Potency, µM (highest dose often 114 µM), inactives show top-dose activity change, negative = inhibition, most hits filed as inhibitors; also: % is scaled to controls: 0 for no effect and ±100 for the full control effect; nearly all actives have a fitted effect of over 50% in size
* marks the source's active call; other numbers are inactive results; ! = not active in a repeat; [ ] = dose if it differs, or a comment. This is a sample that favours compounds with a hit; in the whole collection about 10% have one here. Calls follow the shape of the dose curve; as a rule, active = well fitted curve in the direction sought with a large enough effect; inconclusive = small, poorly fitted or top-dose-only effect, or another doubt; inactive = no such curve, though single readings can be large; an effect the other way counts as inactive or inconclusive. Potency is read from the fitted curve at half-maximal effect.

COc1ccc(N2C(=O)CCC(C(=O)N3CCCCC3)C2c2ccc(OC)c(OC)c2)cc1 (stereo not given) was read as HP1b chromo inh 12%, G9a block 56µM*, BAZ2B block 10%, GLS inh -3% and JMJD2A Tudor inh -1%.
`Cc1ccc(OCC(=O)N2CCN(S(=O)(=O)c3ccc(Cl)cc3)CC2)c([N+](=O)[O-])n1` gave HP1b chromo inh 12%, G9a block 40µM*, BAZ2B block -6%, GLS inh -12% and JMJD2A Tudor inh -15%.
Screening O=C(c1ccc(Cl)c(S(=O)(=O)NCc2ccco2)c1)N1CCN(c2ccccc2F)CC1 returned HP1b chromo inh -32%, G9a block -12%, BAZ2B block -10%, GLS inh 12% and JMJD2A Tudor inh 56µM*.
For CNC(=S)N(CCc1c(C)[nH]c2ccc(Cl)cc12)Cc1cc(OC)c(OC)c(OC)c1 the results were HP1b chromo inh 0%, G9a block 32µM*, BAZ2B block inconclusive, GLS inh 13% and JMJD2A Tudor inh inconclusive.
`CCN(CC)S(=O)(=O)c1ccc(C(=O)NCc2n[nH]c(=S)n2-c2ccccc2OC)cc1` gave HP1b chromo inh 17%, G9a block 3.5µM*, BAZ2B block -6%, GLS inh 2% and JMJD2A Tudor inh 22µM*.
O=C(NCc1ccco1)c1cccnc1-c1nc2ccccc2s1 was read as HP1b chromo inh inconclusive, G9a block inconclusive, BAZ2B block -34%, GLS inh -2% and JMJD2A Tudor inh 79µM*.
`COc1ccc(Nc2ncc3c(n2)CCN(Cc2cc(Br)cs2)C3)c(OC)c1` gave HP1b chromo inh -5%, G9a block -36%[12.7 µM], BAZ2B block inconclusive, GLS inh -4% and JMJD2A Tudor inh inconclusive.
`Cc1c(C(=O)N(Cc2ccccc2)C2CCS(=O)(=O)C2)oc2ccccc12` (stereo not given) gave HP1b chromo inh 19%, G9a block 3%, BAZ2B block -8%, GLS inh -5% and JMJD2A Tudor inh -23%.
`Cc1ccc(S(=O)(=O)c2nc(-c3cccc(C)c3)oc2N2CCCCC2)cc1` gave HP1b chromo inh 8%, G9a block inconclusive, BAZ2B block -31%, GLS inh -1% and JMJD2A Tudor inh -20%.
For COc1ccc(OC)c(C(=O)NC(CC(N)=O)c2ccc(N3CCN(c4ccccn4)CC3)c([N+](=O)[O-])c2)c1 (stereo not given) the results were HP1b chromo inh 16%, G9a block 79µM*, BAZ2B block inconclusive, GLS inh -2% and JMJD2A Tudor inh -33%.
Screening O=C1CC(N2CCN(c3ccc(O)cc3)CC2)C(=O)N1c1ccc2c(c1)OCO2 (stereo not given) returned HP1b chromo inh inconclusive, G9a block 16µM*, BAZ2B block -22%, GLS inh -16% and JMJD2A Tudor inh inconclusive.
CN(C(=O)c1cccc(NC(=O)Cc2ccc(NC(=O)C3CCN(C(=O)C4CC4)CC3)cc2)c1)C1CC1 was read as HP1b chromo inh 21%, GLS inh 1% and JMJD2A Tudor inh -7%.
`CCNC(=S)N(CCc1c(C)[nH]c2ccc(Cl)cc12)Cc1ccco1` gave HP1b chromo inh -10%, G9a block inconclusive, GLS inh 17% and JMJD2A Tudor inh -30%.
Cn1nccc1/C=C(/C#N)S(=O)(=O)c1ccccc1 was read as HP1b chromo inh -10%, G9a block 0%[59 µM], BAZ2B block 3%, GLS inh -7% and JMJD2A Tudor inh 40µM*.
`COc1cc(C2/C(=C(\O)c3ccc4c(c3)OCCO4)C(=O)C(=O)N2Cc2ccccc2)ccc1O` (stereo not given) gave HP1b chromo inh 3%, BAZ2B block 50µM*, GLS inh 4% and JMJD2A Tudor inh -32%.
Screening Cc1ccc(C)c(NC(=O)CSc2sc3c(O)cc(=O)[nH]c3c2C#N)c1 returned HP1b chromo inh 10%, G9a block -5%[59 µM], BAZ2B block 50µM*, GLS inh -4% and JMJD2A Tudor inh -23%.
`COCc1cc(C)nc(SCC(=O)Oc2ccccc2)c1C#N` gave HP1b chromo inh 34%, G9a block 71%, BAZ2B block 116%, GLS inh 5% and JMJD2A Tudor inh 11%.
`COc1cc2c(c(Br)c1N)-c1cc(Br)c(N)cc1C2=O` gave GLS inh -1%.
CCCNC(=S)Nc1cc2oc3ccccc3c2cc1OC was read as HP1b chromo inh 22%, G9a block -2%[0.501 µM], BAZ2B block inconclusive, GLS inh 3% and JMJD2A Tudor inh -28%.
`CC(C)CN(C(=O)c1ccc(Br)o1)C1CCS(=O)(=O)C1` (stereo not given) gave HP1b chromo inh 39%, G9a block inconclusive, BAZ2B block 6%, GLS inh 10% and JMJD2A Tudor inh 1%.
`CCN=C1NN=C(c2cc(C)n(Cc3ccco3)c2C)CS1` gave HP1b chromo inh -13%, G9a block -14%[59 µM], BAZ2B block -39%, GLS inh 2% and JMJD2A Tudor inh inconclusive.
Oc1c(C(c2ccco2)N2CCOCC2)sc2ncnn12 (stereo not given) was read as HP1b chromo inh 22%, G9a block 40µM*, BAZ2B block 5%, GLS inh -7% and JMJD2A Tudor inh -15%.
For CN1CCN(C(=O)/C(=C/c2ccccc2)c2ccccc2)CC1 the results were HP1b chromo inh 6%, G9a block -7%, BAZ2B block 11%, GLS inh 3% and JMJD2A Tudor inh -9%.
For CN1C[C@@H]2[C@@H]3C(=O)N(Cc4ccccc4)C(=O)[C@@H]3[C@](C)(C1=O)N2C(=O)c1ccc(C(F)(F)F)cc1 the results were HP1b chromo inh 75%, GLS inh -4% and JMJD2A Tudor inh -8%.
CC(C)n1nc(C(=O)NNC(=O)c2ccc(OC(F)F)cc2)c2ccccc2c1=O was read as HP1b chromo inh 52%, G9a block 3.2µM*, BAZ2B block -2%, GLS inh 10% and JMJD2A Tudor inh -5%.
For Cc1noc(NS(=O)(=O)c2ccc(NC(=O)CSc3nc4c(cc3C#N)CCCCC4)cc2)c1C the results were HP1b chromo inh -8%, G9a block 79µM*, BAZ2B block -8%, GLS inh 11% and JMJD2A Tudor inh -34%.
`O=C(CCCOc1ccccc1)N1CCc2ccccc2C1` gave HP1b chromo inh 101%, G9a block -8%[12.7 µM], BAZ2B block 63%, GLS inh -4% and JMJD2A Tudor inh 5%[57.1 µM].
CCC(C)Sc1cc(-c2nc3ccccn3c2NC2CCCCC2)ccc1OC (stereo not given) was read as HP1b chromo inh 4%, G9a block 9%[2.33 µM], BAZ2B block inconclusive, GLS inh inconclusive and JMJD2A Tudor inh 79µM*.
Screening COc1ccc(-c2ccc(C(=O)O)o2)c([N+](=O)[O-])c1 returned HP1b chromo inh 17%, G9a block 56µM*, BAZ2B block inconclusive, GLS inh -4% and JMJD2A Tudor inh -6%.
